# Sampled rows, rich in hits. Any-hit rate of the full collection: about 21%.
# CYP2C9 act = activators of human CYP2C9 | P11712 | recombinant CYP2C9, luciferin-H conversion, luminescence; hits give high values; factor 1 = untreated enzyme, 0 = blocked | activation factor at 5 µM | actives 1.4% (n = 96,000) | AID 1024;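 active means activation factor of 2 or more for CYP2C9 at a 5 µM dose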
# Target sequence (P11712 whole entry, looked up): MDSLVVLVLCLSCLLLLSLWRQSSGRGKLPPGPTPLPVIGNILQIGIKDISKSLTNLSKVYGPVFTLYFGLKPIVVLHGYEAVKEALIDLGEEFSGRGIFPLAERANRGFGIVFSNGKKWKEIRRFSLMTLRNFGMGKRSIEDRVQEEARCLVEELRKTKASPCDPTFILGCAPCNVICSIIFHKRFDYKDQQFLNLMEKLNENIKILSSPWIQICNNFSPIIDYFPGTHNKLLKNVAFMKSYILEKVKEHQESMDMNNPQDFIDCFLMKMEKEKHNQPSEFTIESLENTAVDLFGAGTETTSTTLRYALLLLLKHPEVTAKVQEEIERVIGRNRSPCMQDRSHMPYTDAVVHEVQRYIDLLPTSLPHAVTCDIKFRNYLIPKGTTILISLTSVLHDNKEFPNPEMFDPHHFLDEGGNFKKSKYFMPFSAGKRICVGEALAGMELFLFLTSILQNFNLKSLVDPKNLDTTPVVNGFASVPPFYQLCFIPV
# CYP2C19 act = cytochrome P450 2C19 (human) activation. recombinant CYP2C19, luciferin-H EGE luminescence; hits give high values; 0 = fully inhibited enzyme, 1 = untreated enzyme. activation factor at 5 µM. AID 1025. P33261. 96,000 tested, under 10 active;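 active means activation factor of at least 2 at 5 µM in the primary screen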
# MRP1 act = activates MRP-1; H69AR cells + doxorubicin, viability rescue, CellTiter-Glo; viability increase, % at 10 µM; actives 0.61% (n = 140,000); AID 799;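 active means viability gain under doxorubicin at or above a set limit, the compound median plus 3 SD, cut at about 4.7% in these data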;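 further: MRP-1 overexpressing cells given doxorubicin 25 µM after compound pretreatment; 18-22 h compound pretreatment then 72 h with doxorubicin before readout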
# CYP2C9 inhib = human CYP2C9 inhibition; P11712; CYP2C9 Supersomes, luciferin-H conversion, luminescence; actives 20% (n = 96,000); inhibition, % at 5 µM; AID 777;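 active means blocking of liver enzyme CYP2C9 beyond about 50% at 5 µM, limit read from the data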
# MRP reversal = compounds reversing MRP-mediated drug resistance; H69AR cells + 2 uM doxorubicin, CellTiter-Glo, 72 h; differential viability (reversal), % at 10 µM; actives 0.04% (n = 85,000);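 active means viability drop by adding the cancer drug above about 55%, with treated viability meeting a 40% cutoff, limit read from the data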;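 further: larger differential means the compound sensitizes cells more to doxorubicin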
# CYP2C19 inh = inhibitors of human CYP2C19. AID 778. inhibition, % at 5 µM. CYP2C19 Supersomes, luciferin-H EGE luminescence, 30 min. P33261. actives 21% (n = 96,000);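 active means CYP2C19 inhibition above a set limit at 5 µM in the primary screen, cut at about 50% in these data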
# Numbers stand for hits; i = inactive; nt = not tested or not shown.
SMILES,CYP2C9 act,CYP2C19 act,MRP1 act,CYP2C9 inhib,MRP reversal,CYP2C19 inh
CCOC(=O)c1cc(S(=O)(=O)NC2CCN(C(=O)OCC)CC2)cn1C,i,i,i,57,i,i
COc1ccc(/C=C2\SC(=O)N(CCNC(=O)Cn3cnnn3)C2=O)cc1,i,i,i,70.4,nt,54.2
CCn1c(SCC(=O)OC)nnc1-c1ccncc1,nt,nt,i,nt,i,nt
Cc1oc2ccc(O)c(CN3CCOCC3)c2c1C(=O)c1ccc(Cl)cc1,i,i,i,52,nt,59
O=C(c1ccccc1)c1ccc2nc[nH]c2c1,i,i,i,i,i,57
CN1OC(CC(=O)O)N(c2ccc(Cl)cc2)C1=O (stereo not drawn),i,i,i,i,i,i
O=C(NC(=S)Nc1ccccc1N1CCOCC1)c1ccc(-c2cc(Cl)ccc2Cl)o1,nt,nt,15,nt,nt,nt
Cc1ccc(SCCNC(=O)c2ccc(C)c(S(=O)(=O)Nc3cccc(C)c3)c2)cc1,i,i,i,71,nt,62
CCSc1nnc(NC(=O)CSc2nccn2-c2cccc(C)c2)s1,i,i,i,63.1,i,i
CCOC(=O)c1c(NC(=O)C2c3ccccc3Oc3ccccc32)sc(C(=O)N(CC)CC)c1C,i,i,i,98,nt,i
O=C(CSc1nc2cc([N+](=O)[O-])ccc2n1-c1ccccc1)NCc1ccc2c(c1)OCO2,nt,nt,i,nt,nt,nt
O=C(CN1CCC(NC(=O)Cc2ccccc2)CC1)Nc1ccccc1Br,nt,nt,i,nt,nt,nt
COc1ccc(/C=N/Nc2nc(-c3ccc(Cl)cc3)cc(C(F)(F)F)n2)c(OC)c1,nt,nt,i,nt,nt,nt
O=C(CSc1nnc(-c2ccco2)n1Cc1ccccc1)c1ccc(F)cc1,i,i,i,92,i,96
Cc1ccc(C(=O)NC2CCCCCC2)cc1N1CCCC1=O,i,i,i,i,i,i
CCOc1ccc(/C=N/OC(C)C(=O)NCc2ccc3c(c2)OCO3)cc1 (stereo not drawn),nt,nt,i,nt,nt,nt
O=C(NCc1ccco1)C(c1cccs1)N(C(=O)C1COc2ccccc2O1)c1cccc(O)c1 (stereo not drawn),i,i,i,94,i,97
COc1cccc(NC(=O)C2CCN(Cc3cnn(-c4ccccc4)c3-n3cccc3)CC2)c1,i,i,i,67.2,i,i
O=C(OCc1ccccc1)C1CCCN1C(=O)c1cccs1 (stereo not drawn),i,i,i,i,i,72
CC(C)(C)NC(=O)c1ccc(Sc2ccccc2)c([N+](=O)[O-])c1,i,i,i,92,nt,70
CCOc1ccc(NC(=O)/C=C/c2ccccc2)c([N+](=O)[O-])c1,nt,nt,i,nt,nt,nt
CCOc1ccc(-c2nnc(-c3snc(-c4ccc(F)cc4)c3N=CN(C)C)o2)cc1,i,i,i,i,i,i
CC(=O)c1ccc(N(C)C)c2c(N(C)C)cccc12,i,i,i,i,i,i
Cc1ccc(C)c(-n2nnnc2SCC(=O)Nc2c(C)n(C)n(-c3ccccc3)c2=O)c1,i,i,i,i,i,i
Cc1nc(NS(=O)(=O)c2ccc(Br)cc2)c2c3c(sc2n1)CCC3,i,i,i,97,i,76
SMILES,CYP2C9 act,CYP2C19 act,MRP1 act,CYP2C9 inhib,MRP reversal,CYP2C19 inh
C=CCNC(=O)c1onc(CSc2cccc(OCC)c2)c1C(=O)O,i,i,i,i,nt,i
Cc1nn(-c2ccccc2)c2c1C(O)n1c(nc3ccccc31)S2 (stereo not drawn),i,i,i,58,nt,70
CCC(C)C(=O)Nc1nnc(-c2cccs2)s1 (stereo not drawn),i,i,i,i,i,i
O=S(=O)(c1ccccc1F)N(Cc1ccco1)Cc1nnc(-c2ccccc2Br)o1,i,i,i,68,i,50
COc1cccc(NC(=O)CN(Cc2ccccc2)S(C)(=O)=O)c1,nt,nt,i,nt,nt,nt
O=C(CSc1nnc(-c2cc3ccccc3cc2O)n1Cc1ccco1)c1ccc(F)cc1,i,i,i,100,i,94
CC(O)Cn1c(=O)c2c(nc(Br)n2Cc2ccccc2)n(C)c1=O (stereo not drawn),nt,nt,i,nt,i,nt
COc1ccc(Cc2ccc(OC)c(N)c2)cc1N,i,i,i,i,i,66
O=c1oc2c(CN3CCCCC3)c(O)ccc2cc1-c1nc2ccccc2[nH]1,i,i,nt,52,i,54
CCn1c(C(O)c2ccccc2)nc2ccccc21 (stereo not drawn),i,i,i,i,i,90.7
Nc1c(N2CCCCC2)c(=O)[nH]c(=O)n1-c1ccccc1,i,i,i,i,i,55
Cn1c(=O)[nH]c(NC2CCCCC2)c(N=O)c1=O,nt,nt,i,nt,nt,nt
CNC(=O)c1cc(C)c(-c2ccccc2)s1,i,i,i,i,i,i
COC(=O)c1sc(NC(=O)CSc2nc3cccnc3n2C2CCCCC2)nc1C,i,i,i,83.8,i,72.7
O=C(CCCCCN1C(=O)CCC1=O)Nc1ccc(Cl)c(C(F)(F)F)c1,i,i,i,i,i,69
O=C(NCCC1=CCCCC1)C1CCCN(S(=O)(=O)c2cccc3cccnc23)C1 (stereo not drawn),3.9,i,i,i,i,73
COc1ccccc1N1CCN(c2nc3ccccc3nc2C(C#N)C(=O)OC(C)C)CC1 (stereo not drawn),i,i,i,66,i,i
COc1ccc(NC(=O)c2ccc(C)cc2Cl)c([N+](=O)[O-])c1,3.6,i,i,i,nt,i
COc1ccc(CNC(=O)C2CC(c3cccc([N+](=O)[O-])c3)=NO2)cc1 (stereo not drawn),i,i,i,i,nt,i
O=C1c2ccccc2C(Nc2ccccc2F)N1c1cccnc1 (stereo not drawn),i,i,i,i,i,i
COc1ccc(-c2oc3ncn(CCN4CCOCC4)c(=N)c3c2-c2ccc(OC)cc2)cc1,i,i,i,i,i,63
Cc1ccc(C)c(NC(=O)C(=O)NCc2ccccn2)c1,nt,nt,i,nt,nt,nt
O=C(CSc1nnc(CNC(=O)c2ccccc2F)o1)c1ccccc1,i,i,i,i,i,i
CCSc1nnc(CCNC(=O)OC(C)(C)C)o1,i,i,i,i,i,i
C=CCn1c(SCC(=O)N2CCN(c3ccc(F)cc3)CC2)nnc1-c1cccs1,i,i,i,i,i,65.0
SMILES,CYP2C9 act,CYP2C19 act,MRP1 act,CYP2C9 inhib,MRP reversal,CYP2C19 inh
COc1cc(C)ccc1OCCCON1C(=O)CCC1=O,i,i,i,i,i,i
COc1ccccc1NS(=O)(=O)c1cccc2cccnc12,i,i,i,i,i,70
CCCNC(=O)CN(c1cccc(F)c1)S(C)(=O)=O,nt,nt,i,nt,nt,nt
Cc1ccccc1OCCCCc1c(C)n[nH]c1C,i,i,i,50.5,i,65.2
Cc1cc(C)nc(NS(=O)(=O)c2ccc(NS(=O)(=O)c3ccccc3)cc2)n1,i,i,i,i,i,i
Cc1cc(C(=O)Nc2c(C)n(C)n(-c3ccccc3)c2=O)c2ccccc2n1,i,i,i,i,i,i
CCOc1ccc(-n2c(SCC(=O)Nc3ccc4c(c3)OCO4)nc3ccccc3c2=O)cc1,i,i,i,62,i,i

# Screening results: PubChem BioAssay, several laboratories
